Reference: the supplement of paper PMC11732987, “Enantioselective OTUD7B fragment discovery through chemoproteomics screening and high-throughput optimisation” (Communications Chemistry, 2025)

Experiments:
Assay in all cases: log2 ratio of Biotin-Ahx-Ub-VS probe labelling (fragment/DMSO); higher = less target engagement (more negative = stronger competition), active = hit call of the paper (q ≤ 0.05, log2 ratio ≤ -1)
Conditions in all cases: compound concentration: 200 uM; treatment time: 3 h
UniProt O00507 = target: UniProt O00507
Procedure, shortened: (§1)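 HEK293T lysate (495 µg per sample, in Tris/CHAPS/IGEPAL buffer with protease inhibitors) was exposed in triplicate for 3 h to fragment at 200 µM or to vehicle, then to Biotin-Ahx-Ub-VS at 0.5 µM final for 1 h. Labelled DUBs were enriched on NeutrAvidin, digested with LysC and trypsin, and analysed by diaPASEF LC-MS/MS. Spectronaut label-free quantities were normalised to the global median, and values are average log2 ratios of fragment over vehicle from an unpaired t-test. Only proteins with ≥2 unique peptides were used.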

UniProt P51784 = target: UniProt P51784
Procedure, shortened: as §1

UniProt Q5T2D3 = target: T1, UniProt Q5T2D3
T1 sequence (whole entry): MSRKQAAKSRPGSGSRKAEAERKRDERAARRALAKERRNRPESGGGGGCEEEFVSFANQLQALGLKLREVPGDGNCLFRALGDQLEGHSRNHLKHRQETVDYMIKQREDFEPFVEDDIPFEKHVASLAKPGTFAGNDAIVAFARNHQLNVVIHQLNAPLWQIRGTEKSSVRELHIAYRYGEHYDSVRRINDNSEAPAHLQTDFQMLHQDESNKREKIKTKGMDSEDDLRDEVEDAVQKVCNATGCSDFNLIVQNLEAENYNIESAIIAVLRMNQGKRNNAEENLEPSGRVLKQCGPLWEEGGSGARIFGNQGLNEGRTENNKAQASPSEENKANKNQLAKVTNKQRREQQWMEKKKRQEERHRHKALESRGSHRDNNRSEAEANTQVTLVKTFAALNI
Procedure, shortened: as §1

UniProt Q8TE49 = target: T2, UniProt Q8TE49
T2 sequence (whole entry): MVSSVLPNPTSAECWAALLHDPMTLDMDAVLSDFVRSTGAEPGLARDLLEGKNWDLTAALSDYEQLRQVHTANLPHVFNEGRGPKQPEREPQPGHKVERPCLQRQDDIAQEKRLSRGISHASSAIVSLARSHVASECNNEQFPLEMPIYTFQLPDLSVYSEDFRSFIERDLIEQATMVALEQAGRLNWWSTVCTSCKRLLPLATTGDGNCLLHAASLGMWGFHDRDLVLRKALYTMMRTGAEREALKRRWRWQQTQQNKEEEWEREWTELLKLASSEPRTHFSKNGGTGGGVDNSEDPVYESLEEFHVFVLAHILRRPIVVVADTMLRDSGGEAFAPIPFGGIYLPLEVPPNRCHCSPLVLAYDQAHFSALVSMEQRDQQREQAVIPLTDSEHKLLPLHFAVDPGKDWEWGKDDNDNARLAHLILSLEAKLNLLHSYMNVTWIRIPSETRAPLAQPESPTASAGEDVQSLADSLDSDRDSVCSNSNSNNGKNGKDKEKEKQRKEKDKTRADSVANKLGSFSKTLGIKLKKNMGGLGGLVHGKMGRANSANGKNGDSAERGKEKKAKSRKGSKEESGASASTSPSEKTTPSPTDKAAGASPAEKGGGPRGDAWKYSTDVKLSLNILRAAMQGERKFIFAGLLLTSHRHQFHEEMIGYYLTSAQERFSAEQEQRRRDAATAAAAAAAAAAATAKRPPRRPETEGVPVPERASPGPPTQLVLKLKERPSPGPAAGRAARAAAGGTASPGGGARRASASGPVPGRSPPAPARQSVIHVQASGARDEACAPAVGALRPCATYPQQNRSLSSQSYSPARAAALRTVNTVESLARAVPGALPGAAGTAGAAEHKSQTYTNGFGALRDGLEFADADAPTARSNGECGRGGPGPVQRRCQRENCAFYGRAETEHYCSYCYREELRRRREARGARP
Procedure, shortened: as §1

UniProt Q9P2H5 = target: T3, UniProt Q9P2H5
T3 sequence (whole entry): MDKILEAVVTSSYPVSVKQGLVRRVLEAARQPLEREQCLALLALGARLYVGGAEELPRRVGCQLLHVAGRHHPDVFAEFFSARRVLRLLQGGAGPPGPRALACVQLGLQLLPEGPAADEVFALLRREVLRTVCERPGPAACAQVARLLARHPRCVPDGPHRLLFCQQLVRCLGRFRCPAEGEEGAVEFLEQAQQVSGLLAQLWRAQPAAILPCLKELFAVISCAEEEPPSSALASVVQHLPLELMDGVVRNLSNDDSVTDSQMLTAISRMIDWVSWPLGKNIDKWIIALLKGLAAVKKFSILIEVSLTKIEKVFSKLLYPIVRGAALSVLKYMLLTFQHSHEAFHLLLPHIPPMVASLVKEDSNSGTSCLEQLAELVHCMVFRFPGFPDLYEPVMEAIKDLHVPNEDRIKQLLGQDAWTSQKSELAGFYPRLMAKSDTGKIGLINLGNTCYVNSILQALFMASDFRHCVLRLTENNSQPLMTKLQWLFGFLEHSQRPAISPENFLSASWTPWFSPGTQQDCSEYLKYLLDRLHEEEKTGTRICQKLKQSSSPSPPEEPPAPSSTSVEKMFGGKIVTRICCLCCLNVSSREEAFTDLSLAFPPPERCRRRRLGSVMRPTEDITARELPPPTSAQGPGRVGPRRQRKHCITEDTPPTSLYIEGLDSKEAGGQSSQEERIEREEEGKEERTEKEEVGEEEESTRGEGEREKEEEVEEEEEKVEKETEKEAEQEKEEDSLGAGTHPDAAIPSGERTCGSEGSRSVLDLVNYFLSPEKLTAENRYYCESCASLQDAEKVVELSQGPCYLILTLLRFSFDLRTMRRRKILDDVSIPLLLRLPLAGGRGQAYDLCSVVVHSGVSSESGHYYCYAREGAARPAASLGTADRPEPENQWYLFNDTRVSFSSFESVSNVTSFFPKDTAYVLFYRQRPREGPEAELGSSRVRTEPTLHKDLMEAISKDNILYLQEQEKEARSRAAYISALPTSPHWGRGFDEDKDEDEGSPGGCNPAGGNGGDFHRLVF
Procedure, shortened: as §1

UniProt Q9UGI0 = target: T4, UniProt Q9UGI0
T4 sequence (whole entry): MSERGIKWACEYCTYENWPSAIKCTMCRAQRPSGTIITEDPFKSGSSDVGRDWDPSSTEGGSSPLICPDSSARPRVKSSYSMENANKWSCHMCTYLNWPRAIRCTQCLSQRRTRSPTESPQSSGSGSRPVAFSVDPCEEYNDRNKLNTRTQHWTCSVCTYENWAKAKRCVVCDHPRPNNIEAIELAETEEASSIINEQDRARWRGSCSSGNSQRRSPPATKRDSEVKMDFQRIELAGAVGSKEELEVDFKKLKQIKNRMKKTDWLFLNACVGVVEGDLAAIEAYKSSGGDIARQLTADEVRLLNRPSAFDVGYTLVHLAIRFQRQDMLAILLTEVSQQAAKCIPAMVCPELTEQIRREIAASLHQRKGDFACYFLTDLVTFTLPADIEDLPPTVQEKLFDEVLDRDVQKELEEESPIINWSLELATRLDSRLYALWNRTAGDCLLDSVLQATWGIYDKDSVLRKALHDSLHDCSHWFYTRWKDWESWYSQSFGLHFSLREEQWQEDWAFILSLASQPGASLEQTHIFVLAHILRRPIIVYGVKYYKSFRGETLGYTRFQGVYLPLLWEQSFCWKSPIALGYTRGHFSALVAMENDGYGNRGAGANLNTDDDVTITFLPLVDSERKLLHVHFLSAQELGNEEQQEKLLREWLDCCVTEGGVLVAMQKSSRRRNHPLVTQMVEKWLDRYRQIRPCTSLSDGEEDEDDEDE
Procedure, shortened: as §1

YOD1 = target: T5, YOD1 (UniProt Q5VVQ6)
T5 sequence (whole entry): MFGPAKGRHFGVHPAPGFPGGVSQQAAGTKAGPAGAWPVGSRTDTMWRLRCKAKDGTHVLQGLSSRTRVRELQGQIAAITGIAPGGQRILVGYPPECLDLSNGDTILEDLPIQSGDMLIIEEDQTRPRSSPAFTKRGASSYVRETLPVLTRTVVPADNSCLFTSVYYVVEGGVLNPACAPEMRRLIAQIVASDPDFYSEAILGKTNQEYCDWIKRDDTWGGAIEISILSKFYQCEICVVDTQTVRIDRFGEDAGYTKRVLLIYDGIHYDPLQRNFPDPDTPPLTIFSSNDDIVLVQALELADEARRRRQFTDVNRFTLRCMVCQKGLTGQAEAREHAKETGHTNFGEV
Procedure, shortened: as §1

Measured: log2 ratio of Biotin-Ahx-Ub-VS probe labelling

UniProt P51784, sequence (P51784 whole entry): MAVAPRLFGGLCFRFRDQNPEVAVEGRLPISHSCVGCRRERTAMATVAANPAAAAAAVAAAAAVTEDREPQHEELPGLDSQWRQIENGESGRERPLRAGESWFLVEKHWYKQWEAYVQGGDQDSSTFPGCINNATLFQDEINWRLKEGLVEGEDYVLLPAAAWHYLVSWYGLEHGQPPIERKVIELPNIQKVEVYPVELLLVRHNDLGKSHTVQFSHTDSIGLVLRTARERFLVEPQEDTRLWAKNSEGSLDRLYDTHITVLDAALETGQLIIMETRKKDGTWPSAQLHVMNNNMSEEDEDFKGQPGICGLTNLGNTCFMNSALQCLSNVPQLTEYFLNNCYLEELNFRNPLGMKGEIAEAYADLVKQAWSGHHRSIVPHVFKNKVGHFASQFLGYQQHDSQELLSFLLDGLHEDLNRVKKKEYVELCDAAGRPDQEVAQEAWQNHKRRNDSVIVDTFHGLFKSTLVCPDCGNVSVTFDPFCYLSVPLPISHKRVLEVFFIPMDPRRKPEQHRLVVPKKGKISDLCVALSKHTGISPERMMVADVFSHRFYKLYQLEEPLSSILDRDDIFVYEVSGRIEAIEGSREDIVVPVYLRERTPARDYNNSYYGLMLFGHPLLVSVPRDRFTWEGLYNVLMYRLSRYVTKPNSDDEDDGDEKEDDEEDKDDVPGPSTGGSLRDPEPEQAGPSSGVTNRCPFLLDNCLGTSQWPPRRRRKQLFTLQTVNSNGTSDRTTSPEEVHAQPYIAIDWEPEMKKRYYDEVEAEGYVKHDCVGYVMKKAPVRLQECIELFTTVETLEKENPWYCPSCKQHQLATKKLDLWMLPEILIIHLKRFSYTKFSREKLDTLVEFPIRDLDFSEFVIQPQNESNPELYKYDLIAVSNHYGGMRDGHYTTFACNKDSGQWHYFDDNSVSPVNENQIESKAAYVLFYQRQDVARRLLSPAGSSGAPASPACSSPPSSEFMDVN
UniProt O00507, sequence (O00507 whole entry, the tested form may be a part): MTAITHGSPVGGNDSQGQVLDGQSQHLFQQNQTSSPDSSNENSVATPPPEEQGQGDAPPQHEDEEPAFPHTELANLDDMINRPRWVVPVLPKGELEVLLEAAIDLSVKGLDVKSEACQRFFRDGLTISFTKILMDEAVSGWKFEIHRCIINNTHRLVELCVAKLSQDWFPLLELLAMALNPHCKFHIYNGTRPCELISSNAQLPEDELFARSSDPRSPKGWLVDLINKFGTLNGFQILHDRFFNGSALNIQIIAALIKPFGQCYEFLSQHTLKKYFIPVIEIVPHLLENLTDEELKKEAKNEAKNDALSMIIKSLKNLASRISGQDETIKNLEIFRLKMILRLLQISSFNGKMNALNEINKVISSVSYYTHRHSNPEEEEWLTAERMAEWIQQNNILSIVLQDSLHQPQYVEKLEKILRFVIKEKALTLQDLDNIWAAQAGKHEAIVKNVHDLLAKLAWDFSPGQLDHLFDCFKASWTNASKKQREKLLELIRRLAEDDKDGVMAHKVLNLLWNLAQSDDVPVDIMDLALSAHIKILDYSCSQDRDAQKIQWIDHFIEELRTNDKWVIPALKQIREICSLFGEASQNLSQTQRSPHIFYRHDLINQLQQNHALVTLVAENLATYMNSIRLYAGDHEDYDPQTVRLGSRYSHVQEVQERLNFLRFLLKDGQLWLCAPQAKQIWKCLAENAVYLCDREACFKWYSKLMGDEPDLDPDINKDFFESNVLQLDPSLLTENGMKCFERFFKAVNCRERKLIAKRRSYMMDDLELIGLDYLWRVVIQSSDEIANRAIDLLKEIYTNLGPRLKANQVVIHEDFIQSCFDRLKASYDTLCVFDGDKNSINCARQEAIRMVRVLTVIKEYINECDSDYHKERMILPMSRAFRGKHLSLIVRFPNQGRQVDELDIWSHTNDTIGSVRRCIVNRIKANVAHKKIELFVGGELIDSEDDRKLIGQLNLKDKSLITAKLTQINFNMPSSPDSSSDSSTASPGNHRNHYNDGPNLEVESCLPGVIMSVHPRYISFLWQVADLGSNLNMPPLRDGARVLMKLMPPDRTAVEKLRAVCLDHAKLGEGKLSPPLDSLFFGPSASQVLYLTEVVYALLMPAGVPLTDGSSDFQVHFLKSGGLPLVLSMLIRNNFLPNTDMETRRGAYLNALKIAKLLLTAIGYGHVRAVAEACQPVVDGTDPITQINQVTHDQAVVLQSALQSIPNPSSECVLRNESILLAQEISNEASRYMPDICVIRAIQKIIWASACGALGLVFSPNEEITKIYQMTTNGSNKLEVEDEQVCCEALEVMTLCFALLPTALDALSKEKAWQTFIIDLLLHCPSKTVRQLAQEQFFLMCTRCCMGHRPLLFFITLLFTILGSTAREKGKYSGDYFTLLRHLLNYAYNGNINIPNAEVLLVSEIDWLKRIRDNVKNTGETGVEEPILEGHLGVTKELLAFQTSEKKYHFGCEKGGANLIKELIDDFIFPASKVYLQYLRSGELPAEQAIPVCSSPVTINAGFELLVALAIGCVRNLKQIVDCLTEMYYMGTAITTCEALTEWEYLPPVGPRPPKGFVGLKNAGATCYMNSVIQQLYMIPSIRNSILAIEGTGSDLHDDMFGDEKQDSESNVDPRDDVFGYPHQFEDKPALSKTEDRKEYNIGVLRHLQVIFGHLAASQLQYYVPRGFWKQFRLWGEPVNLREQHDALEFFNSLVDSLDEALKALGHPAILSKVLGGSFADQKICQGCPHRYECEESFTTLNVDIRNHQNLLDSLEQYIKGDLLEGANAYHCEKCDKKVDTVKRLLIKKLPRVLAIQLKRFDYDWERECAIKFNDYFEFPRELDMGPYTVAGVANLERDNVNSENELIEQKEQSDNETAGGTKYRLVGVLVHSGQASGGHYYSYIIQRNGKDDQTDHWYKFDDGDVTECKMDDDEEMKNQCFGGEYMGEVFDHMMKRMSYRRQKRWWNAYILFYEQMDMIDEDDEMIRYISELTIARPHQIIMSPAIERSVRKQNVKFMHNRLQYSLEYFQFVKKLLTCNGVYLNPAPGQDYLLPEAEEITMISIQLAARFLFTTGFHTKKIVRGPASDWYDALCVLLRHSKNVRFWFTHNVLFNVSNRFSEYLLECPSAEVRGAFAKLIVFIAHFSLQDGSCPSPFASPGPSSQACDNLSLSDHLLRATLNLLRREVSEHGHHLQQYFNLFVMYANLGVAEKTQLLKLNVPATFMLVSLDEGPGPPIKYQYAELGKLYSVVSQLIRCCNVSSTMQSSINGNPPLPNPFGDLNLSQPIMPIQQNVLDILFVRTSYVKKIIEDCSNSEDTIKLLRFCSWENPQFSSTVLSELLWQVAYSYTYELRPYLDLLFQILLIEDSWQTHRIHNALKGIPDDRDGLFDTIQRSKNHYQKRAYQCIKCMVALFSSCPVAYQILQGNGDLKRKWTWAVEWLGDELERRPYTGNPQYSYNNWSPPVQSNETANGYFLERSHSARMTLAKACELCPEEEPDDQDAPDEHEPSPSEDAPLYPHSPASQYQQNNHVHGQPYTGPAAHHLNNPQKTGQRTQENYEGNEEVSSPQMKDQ

COCC[C@@H](NC(=O)CCl)c1ccccc1
inactive: UniProt O00507 -0.0256 | UniProt P51784 0.0932 | UniProt Q5T2D3 -0.0591 | UniProt Q8TE49 -0.208 | UniProt Q9P2H5 -0.159 | UniProt Q9UGI0 -0.681 | YOD1 0.231

O=C(CCl)NCc1noc(C2CC2)n1
inactive: UniProt O00507 -0.504 | UniProt P51784 0.0106 | UniProt Q5T2D3 -0.464 | UniProt Q8TE49 -0.385 | UniProt Q9P2H5 -0.13 | UniProt Q9UGI0 -0.133 | YOD1 -0.415

Cl.O=C(CCl)N1CCN(Cc2ccccc2)CC1
inactive: UniProt O00507 -0.496 | UniProt P51784 0.0203 | UniProt Q5T2D3 -0.213 | UniProt Q8TE49 -0.391 | UniProt Q9P2H5 0.0502 | UniProt Q9UGI0 -0.536 | YOD1 -0.381

CC(=O)C1CCCCN1C(=O)CCl (centres undefined)
inactive: UniProt O00507 0.17 | UniProt P51784 0.028 | UniProt Q5T2D3 -0.0455 | UniProt Q8TE49 -0.492 | UniProt Q9P2H5 -0.14 | UniProt Q9UGI0 0.121 | YOD1 -0.0382

O=C(CCl)N1CCc2ccccc2C(O)C1 (centres undefined)
inactive: UniProt O00507 -0.255 | UniProt P51784 -0.0328 | UniProt Q5T2D3 -0.418 | UniProt Q8TE49 -0.836 | UniProt Q9P2H5 0.153 | YOD1 -0.325
active: UniProt Q9UGI0 -1.86

O=C(CCl)N1CCC(OCc2ccccc2F)CC1
inactive: UniProt O00507 -0.226 | UniProt P51784 0.146 | UniProt Q5T2D3 -0.173 | UniProt Q8TE49 -0.355 | UniProt Q9P2H5 0.097 | UniProt Q9UGI0 -0.394 | YOD1 0.135

CS(=O)(=O)N1CCCN(C(=O)CCl)CC1
inactive: UniProt O00507 0.0618 | UniProt P51784 -0.0587 | UniProt Q5T2D3 -0.154 | UniProt Q8TE49 -0.261 | UniProt Q9P2H5 -0.224 | UniProt Q9UGI0 -0.469 | YOD1 0.146

O=C(CCl)N1CCOC(c2cccc(F)c2)C1 (centres undefined)
active: UniProt Q8TE49 -1.26 | UniProt Q9UGI0 -1.44
inactive: UniProt O00507 0.244 | UniProt P51784 -0.328 | UniProt Q5T2D3 -0.182 | UniProt Q9P2H5 -0.416 | YOD1 -0.0782

Cc1cc(C2CCCN2C(=O)CCl)nn1C.Cl (centres undefined)
inactive: UniProt O00507 -0.0169 | UniProt P51784 -0.386 | UniProt Q5T2D3 -0.106 | UniProt Q8TE49 -0.432 | UniProt Q9P2H5 -0.247 | UniProt Q9UGI0 0.115 | YOD1 -0.199

Cl.O=C(CCl)N1CCn2ncc(O)c2C1
active: UniProt Q8TE49 -2.17 | UniProt Q9UGI0 -1.92
inactive: UniProt O00507 -0.112 | UniProt P51784 -0.0869 | UniProt Q5T2D3 -0.448 | UniProt Q9P2H5 -0.541 | YOD1 -0.272

COc1ccc(-c2csc(NC(=O)CCl)n2)cc1
active: UniProt Q9UGI0 -2.09
inactive: UniProt O00507 -0.576 | UniProt P51784 -0.0937 | UniProt Q5T2D3 -0.257 | UniProt Q8TE49 -0.479 | UniProt Q9P2H5 -0.528 | YOD1 -0.00199

O=C(CCl)N1CC2(CCOCC2)C1
inactive: UniProt O00507 -0.0593 | UniProt P51784 0.164 | UniProt Q5T2D3 -0.249 | UniProt Q8TE49 -0.469 | UniProt Q9P2H5 -0.109 | UniProt Q9UGI0 -0.328 | YOD1 -0.131

O=C(CCl)Nc1nnc(CC(F)(F)F)o1
inactive: UniProt O00507 -0.0948 | UniProt P51784 -6e-05 | UniProt Q5T2D3 -0.844 | UniProt Q8TE49 -0.179 | UniProt Q9P2H5 -0.149 | UniProt Q9UGI0 -0.304 | YOD1 0.0603

Cc1cccc2nc(CCNC(=O)CCl)cn12.Cl
inactive: UniProt O00507 -0.595 | UniProt P51784 -0.113 | UniProt Q5T2D3 -0.351 | UniProt Q8TE49 -0.764 | UniProt Q9P2H5 -0.327 | UniProt Q9UGI0 -0.846 | YOD1 -0.336

Cc1ccc2nnc(CNC(=O)CCl)n2c1
inactive: UniProt O00507 0.487 | UniProt P51784 -0.0917 | UniProt Q5T2D3 -0.119 | UniProt Q8TE49 -0.36 | UniProt Q9P2H5 -0.342 | UniProt Q9UGI0 0.244 | YOD1 0.241

Cc1ccc(N2CCC(NC(=O)CCl)C2=O)cc1 (centres undefined)
inactive: UniProt O00507 0.561 | UniProt P51784 0.0347 | UniProt Q5T2D3 -0.0872 | UniProt Q8TE49 -0.518 | UniProt Q9P2H5 -0.134 | UniProt Q9UGI0 0.0412 | YOD1 0.132

Cl.O=C(CCl)N1CC(c2ccc(Br)cn2)C1
inactive: UniProt O00507 -0.573 | UniProt P51784 -0.0636 | UniProt Q5T2D3 -0.282 | UniProt Q8TE49 -0.974 | UniProt Q9P2H5 -0.175 | UniProt Q9UGI0 -0.897 | YOD1 -0.229
